Measured values published in PubChem BioAssay (NCI).
“And” between values parts separate entries of the source, which are not always exact repeats. Identical values can stand only once. The panel holds about 83,000 compounds, 20% with a hit somewhere; the sample as a whole holds those more often.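 How to read the values: 0–100, growth inhibition (40 = 60% inhibited); 0, no net growth; -100 to 0, cell death (-40 = 40% of starting cells died; -100 = all dead).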 A number with no mark means an inactive call. The source made the active and inactive calls. How the source made its calls: active means growth percent below 10; inactive means the rest.

test system: HL-60(TB) leukemia; test: NCI-60 one-dose screen, 48 h (100 = growth as untreated, 0 = no growth, -100 = all killed); details: 10 µM unless noted

Structure (SMILES) | growth
CCOC(=O)CSc1ncnc2c1c(-c1ccccc1)c(-c1ccccc1)n2-c1ccc(C)cc1 | 55.9%
COC(=O)C1=COC(C)C2C[n+]3ccc4c([nH]c5ccccc54)c3CC12 (stereo not given) | 106% and 103%
Cc1c2ccccc2c(C)c2c1ccc1ccccc12 | 69.9%
O=C(NCCc1ccccc1)/C(=C\c1ccc(Cl)cc1Cl)NC(=O)c1ccccc1 | 112%
CCC(=O)Oc1ccc(/C(=C(/C)Cc2cccc(OC)c2)c2ccc(OCCN(C)C)cc2)cc1 | 91.3%
COC(=O)c1ccc(CSc2nnc(-c3c(C)nc4ccc(C)cn34)o2)cc1 | 97.5%
c1cc[n+](C2c3ccccc3C([n+]3ccccc3)c3ccccc32)cc1 (stereo not given) | 88.3%
CC(=O)Oc1ccc(C(c2ccc(OC(C)=O)cc2)c2ccccn2)cc1 | 102%
Nc1ncnc2c1N=C(c1ccc3c(c1)OCO3)CC(c1cccc(Nc3ccnc4cc(Cl)ccc34)c1)N2 (stereo not given) | 37.9%
Cc1ccc(S(=O)(=O)C2=C3C(=C(c4ccccc4)c4ccccc43)CN(S(=O)(=O)c3ccc(C)cc3)C2)cc1 | 65.7%
CCC(=C(c1ccc(OCCN2CCCC2)cc1)c1ccc(OCCN2CCCC2)cc1)c1ccc(Cl)cc1 | -52.5% (active)
CCOc1ccc2cc(-c3nn(CC4CCN(C)CC4)c4ncnc(N)c34)ccc2c1 | 96.7% and 54.3%
C=C1C(=O)O[C@H]2[C@H]1CC/C(COC(=O)Nc1nc3ccccc3[nH]1)=C\CC[C@@]1(C)O[C@@H]21 | 5.13% (active)
COC(=O)CCC1=C(C)C2=NC1=CC1=NC(=CC3=NC(=Cc4[nH]c(/c(=C(/C)O)c4C)=C2)C(C(C)=O)=C3C)C(C)=C1CCC(=O)OC | 78.2%
COc1ccc(/C=C2\COc3ccc(O)c(O)c3C2=O)cc1 | -5.92% (active)
CN(CC(=O)Nc1nc2ccccc2[nH]1)S(=O)(=O)c1ccc(Cl)cc1 | 90%
NC(CCc1nc2ccccc2c(=O)[nH]1)C(=O)O (stereo not given) | 103%
COc1cc(Nc2nc3ccccc3nc2NS(=O)(=O)c2ccc(NC(=O)c3ccc(C)c(OC)c3)cc2)cc(OC)c1 | 74.8% and 26.7%
Oc1c(Cl)cc(Cl)c2ccc(Cn3cc(-c4cc(F)cc(F)c4)nn3)nc12 | 2.85% (active)
COc1ccc(-c2nocc2-c2cccs2)cc1 | 115%

Structure (SMILES) | growth
CC(C)n1cnc2c(Nc3cccc(Cl)c3)nc(N[C@H]3CCCC[C@@H]3N)nc21 | 25.1%
NC(=O)c1n[nH]n2c1nc(=O)c1c3c(sc12)CCCC3 | 99.9%
CS(=O)(=O)Nc1cc(-c2ccc3ncnc(Nc4c(Cl)ccc5c4OCO5)c3c2)cnc1Cl | -4.02% (active)
O=C(Cc1ccccc1)Cc1ccccc1 | 99.2%
O=c1cc(-c2ccccc2)oc2cc(OCc3cn(Cc4ccc(F)cc4)nn3)cc(OCc3cn(Cc4ccc(F)cc4)nn3)c12 | 98%
Clc1ccc2c(c1)N(c1ncnc3ccc(-c4cnc5[nH]ncc5c4)cc13)CC2 | 34.5%
CC1(C)CC[C@]2(c3nnc(-c4ccncc4)o3)CC[C@H]3C(=CC[C@H]4[C@@]3(C)CC[C@H]3C(C)(C)C(=O)CC[C@]43C)[C@@H]2C1 | 3% (active)
CN1CCN(c2ccc(C(=O)Nc3cccc(C#Cc4cccc5[nH]nc(N)c45)c3)cc2C(F)(F)F)CC1 | -36.1% (active)
c1cc(CNCCNCc2ccncc2)ccn1 | 75.8%
CCc1ccc(Oc2c(-c3ccc(OCc4ccc(Cl)cc4)cc3O)n[nH]c2C(F)(F)F)cc1 | -6.99% (active)
COc1ccc(/C=C/C(=O)c2cc(OC)c(OC)c(OC)c2)cc1OCc1cn(Cc2ccc(F)cc2)nn1 | 69.4%
O=C(Nc1cccc(Cl)c1)Nc1cccc(Cn2c(=O)[nH]c3ccc(Oc4ncccn4)cc3c2=O)c1 | 45.3%
O=C(CSc1nccc(Nc2ccc(S(=O)(=O)Nc3ccccn3)cc2)n1)c1ccc(Cl)cc1 | 95.3%
COc1ccc(C2SC(C)C(=O)N2CCc2cccs2)cc1OC (stereo not given) | 74.5%
CN1CCC(c2ccccc2)(c2ccccc2)C(=O)C1 | 90.8%
COC[C@@H](C)n1c(C2CCOCC2)nc2c1C1C=C(OC)C(c3c(C)noc3C)=CC1N=C2 (stereo not given in full) | 11.8%
CCCCn1cnc2c(Sc3c([N+](=O)[O-])ncn3C)nc(N)nc21 | 54.3%
COc1cccc(CNc2ncnc3c2ncn3C2OC(CO)C(O)C2O)c1O (stereo not given) | -47% (active)
O=C(O)C1CCN(S(=O)(=O)c2ccc(-c3ccccc3)cc2)CC1 | 45.6%
COc1cc(/C=C/C(=O)C(C(=O)/C=C/c2ccc(OC(=O)CCNC34CC5CC(CC(C5)C3)C4)c(OC)c2)C(=O)CCNC23CC4CC(CC(C4)C2)C3)ccc1OC(=O)CCNC12CC3CC(CC(C3)C1)C2 (stereo not given) | -30.3% (active)
